# Out of some 52,000 compounds screened, about 4,300 (8.3%) were called active. Cut-off read from the data, not from the text of the source: active = survival mostly below about 52% (no sharp cut-off); inactive = mostly above about 56%. This excerpt belongs to a sample that is enriched for actives.
# Test system: DeltatarO mutant
# Experiment: growth inhibition of S. aureus wild type versus tarO mutant, primary screen, teichoic acid synthesis inhibitors, RN4220, OD600 (AID 463173)
# Conditions: OD600, 18 h, hits give low values, screened at 18.75 µg/mL (by protocol)
row,SMILES,survival
1,CC(=O)Nc1ccc(NC(=O)CCSCCc2ccccn2)cc1,135% (inactive)
2,CCc1ccc(-c2nc(CN3CCC(C(=O)NCCc4ccc(C)cc4)CC3)c(C)o2)cc1,95% (inactive)
3,O=C(CSc1c2c(nc3cc(Cl)ccc13)CCCC2)N1CCN(c2ccccc2)CC1,33% (active)
4,COc1ccc(-c2nc3ccccc3s2)cc1NC(=O)COc1cccc(C)c1,16% (active)
5,O=C(CCSCc1ccc(Cl)cc1)N1CCN(c2ccccc2F)CC1,77% (inactive)
6,COc1cccc(Cc2nc3ccccc3nc2SCC(=O)N2CCCCC2C)c1 (configuration not stated),79% (inactive)
7,CCCS(=O)(=O)Nc1cc(-c2cn3cccc(C)c3n2)ccc1C,59% (inactive)
8,CCOC(=O)c1ccc(N2CCN(c3cccc(OC)c3)CC2)c(NC(=O)Nc2ccc(OCC)cc2)c1,-5% (active)
9,COc1ccccc1NC(=O)Cn1c(=O)n(Cc2ccccc2)c(=O)c2ccccc21,75% (inactive)
10,CCOc1ccc(C(=O)N2CCc3cc(OC)c(OC)cc3C2COc2ccc3c(C)cc(=O)oc3c2)cc1OCC (configuration not stated),57% (inactive)
11,COc1ccc2oc(=O)c(-c3cn4c(n3)sc3cc(F)ccc34)cc2c1,76% (inactive)
12,CCOc1ccc(N2CC(NC(=O)Cc3cccs3)CC2=O)cc1 (configuration not stated),73% (inactive)
13,Cc1ccc(CNC(=O)c2cc(-c3ccc(C)c(C)c3)nc3ccccc23)cc1,74% (inactive)
14,O=C(CSc1nnc(-c2cccs2)o1)N1c2ccccc2CCc2ccccc21,70% (inactive)
15,Cc1ccccc1CN1C(=O)c2ccccc2Sc2ccc(C(=O)NCCc3ccccc3)cc21,101% (inactive)
16,Cc1cc(C)c2c(-n3cccc3)c(C(=O)NCc3cccc(F)c3)sc2n1,66% (inactive)
17,O=C(NCCc1ccccc1)c1cnn(-c2ccc(F)cc2)c1-n1cccc1,58% (inactive)
18,Cc1cc(C)cc(Nc2nc3ccccc3nc2-n2nc(C)cc2C)c1,23% (active)
19,Cc1ccc(N2C(=O)CCSC23C(=O)N(Cc2ccccc2)c2ccccc23)cc1F (configuration not stated),89% (inactive)

row,SMILES,survival
1,Cc1ccc2nc(Cl)c3cc(C(=O)NCCCN4CCC(C)CC4)sc3c2c1,125% (inactive)
2,CCn1c(SC)nnc1C1CCCN(Cc2ccccc2)C1 (configuration not stated),100% (inactive)
3,CCOC(=O)c1cc(-c2ccc(OC)cc2)n(CCC(=O)NC2CCCCC2)c1C,115% (inactive)
4,O=c1c2cccnc2n(Cc2ccccc2F)c(=O)n1Cc1ccccc1Cl,62% (inactive)
5,COc1ccc(-c2cc3ccc(O)c(CN4CCCC4)c3oc2=O)cc1OC,116% (inactive)
6,CCOc1ccc(-n2nc(CO)c(C(=O)NCc3ccccn3)n2)cc1,53% (inactive)
7,CCOc1ccc(NC(=O)Cn2cc(C(=O)c3ccc(C)c(C)c3)c(=O)c3cc(OC)c(OC)cc32)cc1,95% (inactive)
8,COc1cccc(-c2cc(C(=O)N3CCN(c4ccccc4OC)CC3)no2)c1,-4% (active)
9,CC(=O)N1CCc2c(sc3nc(SCC(C)C)n(-c4ccc(C)c(Cl)c4)c(=O)c23)C1,45% (active)
10,Cc1c(C)n(Cc2ccccc2)c2ccc(C(=O)N3CCN(c4ccccc4F)CC3)cc12,80% (inactive)
11,COc1ccc(CC(=O)N2CCc3cc(OC)c(OC)cc3C2COc2ccc(F)cc2)cc1 (configuration not stated),67% (inactive)
12,CCN1CCN(C(c2ccccc2)c2c(O)cc(C)n(CCOC)c2=O)CC1 (configuration not stated),84% (inactive)
13,CC(C)Oc1ccc(CNC(=O)CCCn2c(=O)c3cccn3c3cccnc32)cc1,111% (inactive)
14,Cc1ccc(-c2nn(CO)c(=S)o2)cc1,48% (active)
15,O=C(COc1ccccc1F)Nc1ccc2nc(SCC(=O)N3CCOCC3)sc2c1,79% (inactive)
16,O=C(Cc1csc2ccccc12)NCc1ccc(F)cc1,71% (inactive)
17,COc1ccccc1CNc1nc2ccccc2c2nc(-c3cccc(C)c3)nn12,24% (active)
18,O=C(NCc1ccc(F)cc1)c1ccc(NC(=O)N2CC3CCCN3c3ccccc32)cc1 (configuration not stated),113% (inactive)
19,CCOc1ccc(NC(=O)Cn2cc(C(=O)c3ccc(C)cc3)c(=O)c3cc4c(cc32)OCO4)cc1,70% (inactive)

row,SMILES,survival
1,CCOC(=O)CCCN1C(=O)CCn2nc(-c3cn(C)c4ccccc34)cc21,69% (inactive)
2,Cc1nn(C(=O)c2ccc(Br)cc2)c(C)c1Sc1ccccc1,2% (active)
3,Cc1ccc(SCC(=O)Nc2ccc(O)c(-c3nc4cc(C)ccc4o3)c2)cc1,64% (inactive)
4,Cc1ccc(Cl)cc1N1CCN(C(=O)c2ccc3c(Cl)c4c(nc3c2)CCCC4)CC1,31% (active)
5,COc1ccc(CN(C)c2ccc(-c3nc(-c4ccc(OC)c(OC)c4)no3)cc2[N+](=O)[O-])cc1,62% (inactive)
6,Cc1ccc(NC(=O)CC2Nc3cccc4cccc(c34)NC2=O)cc1 (configuration not stated),61% (inactive)
7,Cc1ccc(NC(=O)CSc2nc(=O)cc(N)n2-c2ccccc2)cc1,87% (inactive)
8,COC(=O)c1ccccc1NC(=O)Cn1c(=O)n(-c2ccc(Cl)cc2)c(=O)c2c(C)c(C)sc21,86% (inactive)
9,COc1ccc(NC(=O)Cn2c(=O)n(Cc3ccco3)c(=O)c3oc4ccccc4c32)cc1Cl,53% (inactive)
10,CCOC(=O)c1cccc(NC(=O)c2cc3cc4cc(OC)ccc4nc3s2)c1,76% (inactive)
11,Cc1ccc(S(=O)(=O)CCC(=O)N2CCN(c3nc4c(C)c(C)ccc4s3)CC2)cc1,92% (inactive)
12,CCCN(CCC)c1nn2c(=O)c(C(=O)NCc3cccc(OC)c3)cnc2s1,84% (inactive)
13,CCN(CC)C(=O)c1sc2c(c1C)c(=O)n(-c1ccccc1)c(=O)n2Cc1cc(=O)n2ccccc2n1,47% (active)
14,CCOc1ccc(-c2cn3c(n2)sc2cc(C(=O)NCCC4=CCCCC4)ccc23)cc1,87% (inactive)
15,Cc1cc(C)c(S(=O)(=O)NCCc2cc3cc(C)c(C)cc3[nH]c2=O)c(C)c1,63% (inactive)
16,CCCCN(CC)CCNC(=O)CN1C(=O)COc2ccc(S(=O)(=O)N3CCOCC3)cc21,86% (inactive)
17,c1ccc(N2CCN(c3ncnc4c3nc3n4CCCCC3)CC2)cc1,89% (inactive)
18,Cc1c(Cl)cccc1NC(=O)CCn1nc(C)c2c(C)n(-c3ccccc3)nc2c1=O,92% (inactive)
19,CCCCn1c(=NC(=O)c2cc3ccccc3o2)c(C(=O)OCC)cc2c(=O)n3ccccc3nc21,107% (inactive)

# From PubChem BioAssay AID463173 (ICCB-Longwood Screening Facility, Harvard Medical School, 2010)
